Laboratory results reported in PubChem BioAssay (NCATS).
Records with an inconclusive call do not appear. Entries that show only a call come without a potency. Active and inactive are the calls of the source. Calls follow the shape of the dose curve; as a rule, active = well fitted inhibition curve with a large enough effect; inconclusive = small, poorly fitted or top-dose-only effect; inactive = no such curve, though single readings can be large or run the other way.

Assay: qHTS assay for measurement of the activity of small molecule inhibitors on Zika virus induced Caspase-3 activity in human iPSC derived neural progenitor cells (hNPCs) (AID 1224857); also: nearly all actives have a fitted effect of over 65% in size
Conditions: hNPCs ZIKV-induced caspase-3/7, Caspase-Glo luminescence, 6 h; series mostly up to 45.7 µM
Outline: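 In medium with heparin 2 ug/ml and cyclopamine 2 uM, hNPCs (350 cells/well) received compound for one hour and then Zika virus at 2 FFU/cell; caspase activity was measured by Caspase-Glo 3/7 luminescence 6 h post-infection.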

Compound	Potency
CC(C(O)c1ccccc1)N(C)CCOC(c1ccccc1)c1ccccc1 (centres undefined)	inactive
CC(C)(C)c1nnc(NS(=O)(=O)c2ccccc2)s1	inactive
CCC(C(=O)NC(=O)NC(C)=O)c1ccccc1 (centres undefined)	inactive
COC(=O)c1c(Cl)c(Cl)c(C(=O)OC)c(Cl)c1Cl	inactive
CCOC(=O)NNc1ccc(N(CC)CC(C)O)nn1 (centres undefined)	inactive
CCO[C@H](Cc1ccc(OCCc2ccc(OS(C)(=O)=O)cc2)cc1)C(=O)O	inactive
Nc1c(NC/C=C\COc2cc(CN3CCCCC3)ccn2)c(=O)c1=O	inactive
O=C(NN1CCCC1)NS(=O)(=O)c1ccc(Cl)cc1	inactive
N[C@@H](Cc1cc(I)c(O)c(I)c1)C(=O)O	inactive
CC(=O)OCC(=O)[C@@]1(O)[C@H](OC(C)=O)C[C@H]2[C@@H]3CCC4=CC(=O)C=C[C@]4(C)[C@@]3(F)[C@@H](O)C[C@@]21C	inactive
O=C(O)c1ccccc1Nc1cc(Cl)ccc1C(=O)O	inactive
CCOC(=O)OCC/C(SC(=O)OCC)=C(\C)N(C=O)Cc1cnc(C)nc1N	inactive
CCOc1ccc(NS(=O)(=O)c2ccc(N)cc2)nn1	inactive
C[N+]1(C)CCC(OC(=O)C(O)(c2ccccc2)C2CCCC2)C1 (centres undefined)	inactive
CC1(C)S[C@@H]2[C@H](NC(=O)C(c3ccccc3)S(=O)(=O)O)C(=O)N2[C@H]1C(=O)O (some centres undefined)	inactive
O=C(Oc1ccccc1)c1cccc(C(=O)Oc2ccccc2)c1	inactive
O=C(O)CCCC[C@@H]1SC[C@@H]2NC(=O)N[C@@H]21	inactive
CC(=O)[C@H]1CC[C@H]2[C@@H]3C=CC4=CC(=O)CC[C@@]4(C)[C@@H]3CC[C@]12C	inactive
O=[N+]([O-])c1nccn1CO[C@@H](CO)[C@H](O)CO	inactive

Compound	Potency
Cc1cc2nc3ccc(=[N+](C)C)cc-3sc2cc1N	inactive
O=C(O)[C@H](O)[C@@H](O)[C@H](O[C@@H]1O[C@H](CO)[C@H](O)[C@H](O)[C@H]1O)[C@H](O)CO	inactive
O=C(COCCOCCOCC(=O)Nc1c(I)cc(I)c(C(=O)O)c1I)Nc1c(I)cc(I)c(C(=O)O)c1I	inactive
O=C(O)/C=C(\CC(=O)O)C(=O)O	inactive
CCCCCC[C@@H](CCC)C(=O)O	inactive
CN(C(=O)C(Cl)Cl)c1ccc(OC(=O)c2ccco2)cc1	inactive
CC(=O)OCC(=O)[C@@]1(O)CCC2C3CCC4=CC(=O)CC[C@]4(C)C3[C@@H](O)C[C@@]21C (some centres undefined)	inactive
Cc1nc([N+](=O)[O-])cn1-c1ccc([N+](=O)[O-])cc1	inactive
CC(C)C(C)(C)C(C)(C)C(C)(C)S	inactive
CCCCC/C=C\C/C=C\CCCCCCCC(=O)NC(C)c1ccccc1 (centres undefined)	inactive
CN1C(=O)CC(C)(c2ccccc2)C1=O (centres undefined)	inactive
CN1[C@@H]2CC[C@H]1CC(NC(=O)n1c(=O)[nH]c3ccccc31)C2 (some centres undefined)	inactive
CO[C@@H]1[C@@H](O[C@@H]2O[C@H](C)[C@@H](O[C@H]3C[C@@](C)(O)[C@@H](O)[C@H](C)O3)[C@H](N(C)C)[C@H]2O)[C@@H](CC=O)C[C@@H](C)[C@@H](O[C@@H]2CC[C@H](N(C)C)[C@@H](C)O2)/C=C/C=C/C[C@@H](C)OC(=O)C[C@H]1OC(C)=O	inactive
Cc1c(C)c2c(c(C)c1OC(=O)CCC(=O)OCCO)CC[C@@](C)(CCC[C@H](C)CCC[C@H](C)CCCC(C)C)O2	inactive
CCN1CCN(C(=O)N[C@@H](C(=O)N[C@@H]2C(=O)N3[C@@H]2SC(C)(C)[C@H]3C(=O)O)c2ccccc2)C(=O)C1=O	inactive
CN1CCC(=C2c3ccccc3CCc3cccnc32)CC1	inactive
CC(=O)CC/C=C(\C)CC/C=C(\C)CC/C=C(\C)CCC=C(C)C	inactive
OC[C@]1(O)OC[C@@H](O)[C@H](O)[C@@H]1O	inactive

Assay: qHTS assay for measurement of the activity of small molecule inhibitors on Zika virus induced Caspase-3 activity in human astrocytoma cells (AID 1224859)
Conditions: SNB-19 ZIKV-induced caspase-3/7, luminescence, 6 h; series mostly up to 45.7 µM
Outline: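 A cell-based luminescent caspase-3/7 assay used SNB-19 cells infected with ZIKV (2 FFU/cell) for 6 h following 1 h compound pretreatment.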

Compound	outcome
CC(C(O)c1ccccc1)N(C)CCOC(c1ccccc1)c1ccccc1 (centres undefined)	inactive
CC(C)(C)c1nnc(NS(=O)(=O)c2ccccc2)s1	inactive
CCC(C(=O)NC(=O)NC(C)=O)c1ccccc1 (centres undefined)	inactive
COC(=O)c1c(Cl)c(Cl)c(C(=O)OC)c(Cl)c1Cl	inactive
CCOC(=O)NNc1ccc(N(CC)CC(C)O)nn1 (centres undefined)	inactive
CCO[C@H](Cc1ccc(OCCc2ccc(OS(C)(=O)=O)cc2)cc1)C(=O)O	inactive
Nc1c(NC/C=C\COc2cc(CN3CCCCC3)ccn2)c(=O)c1=O	inactive
O=C(NN1CCCC1)NS(=O)(=O)c1ccc(Cl)cc1	inactive
N[C@@H](Cc1cc(I)c(O)c(I)c1)C(=O)O	inactive
CC(=O)OCC(=O)[C@@]1(O)[C@H](OC(C)=O)C[C@H]2[C@@H]3CCC4=CC(=O)C=C[C@]4(C)[C@@]3(F)[C@@H](O)C[C@@]21C	inactive
O=C(O)c1ccccc1Nc1cc(Cl)ccc1C(=O)O	inactive
CCOC(=O)OCC/C(SC(=O)OCC)=C(\C)N(C=O)Cc1cnc(C)nc1N	inactive
CCOc1ccc(NS(=O)(=O)c2ccc(N)cc2)nn1	inactive
C[N+]1(C)CCC(OC(=O)C(O)(c2ccccc2)C2CCCC2)C1 (centres undefined)	inactive
CC1(C)S[C@@H]2[C@H](NC(=O)C(c3ccccc3)S(=O)(=O)O)C(=O)N2[C@H]1C(=O)O (some centres undefined)	inactive
O=C(Oc1ccccc1)c1cccc(C(=O)Oc2ccccc2)c1	inactive
O=C(O)CCCC[C@@H]1SC[C@@H]2NC(=O)N[C@@H]21	inactive
CC(=O)[C@H]1CC[C@H]2[C@@H]3C=CC4=CC(=O)CC[C@@]4(C)[C@@H]3CC[C@]12C	inactive
O=[N+]([O-])c1nccn1CO[C@@H](CO)[C@H](O)CO	inactive

Compound	outcome
Cc1cc2nc3ccc(=[N+](C)C)cc-3sc2cc1N	inactive
O=C(O)[C@H](O)[C@@H](O)[C@H](O[C@@H]1O[C@H](CO)[C@H](O)[C@H](O)[C@H]1O)[C@H](O)CO	inactive
O=C(COCCOCCOCC(=O)Nc1c(I)cc(I)c(C(=O)O)c1I)Nc1c(I)cc(I)c(C(=O)O)c1I	inactive
O=C(O)/C=C(\CC(=O)O)C(=O)O	inactive
CCCCCC[C@@H](CCC)C(=O)O	inactive
CN(C(=O)C(Cl)Cl)c1ccc(OC(=O)c2ccco2)cc1	inactive
CC(=O)OCC(=O)[C@@]1(O)CCC2C3CCC4=CC(=O)CC[C@]4(C)C3[C@@H](O)C[C@@]21C (some centres undefined)	inactive
Cc1nc([N+](=O)[O-])cn1-c1ccc([N+](=O)[O-])cc1	inactive
CC(C)C(C)(C)C(C)(C)C(C)(C)S	inactive
CCCCC/C=C\C/C=C\CCCCCCCC(=O)NC(C)c1ccccc1 (centres undefined)	inactive
CN1C(=O)CC(C)(c2ccccc2)C1=O (centres undefined)	inactive
CN1[C@@H]2CC[C@H]1CC(NC(=O)n1c(=O)[nH]c3ccccc31)C2 (some centres undefined)	inactive
CO[C@@H]1[C@@H](O[C@@H]2O[C@H](C)[C@@H](O[C@H]3C[C@@](C)(O)[C@@H](O)[C@H](C)O3)[C@H](N(C)C)[C@H]2O)[C@@H](CC=O)C[C@@H](C)[C@@H](O[C@@H]2CC[C@H](N(C)C)[C@@H](C)O2)/C=C/C=C/C[C@@H](C)OC(=O)C[C@H]1OC(C)=O	inactive
Cc1c(C)c2c(c(C)c1OC(=O)CCC(=O)OCCO)CC[C@@](C)(CCC[C@H](C)CCC[C@H](C)CCCC(C)C)O2	inactive
CCN1CCN(C(=O)N[C@@H](C(=O)N[C@@H]2C(=O)N3[C@@H]2SC(C)(C)[C@H]3C(=O)O)c2ccccc2)C(=O)C1=O	inactive
CN1CCC(=C2c3ccccc3CCc3cccnc32)CC1	inactive
CC(=O)CC/C=C(\C)CC/C=C(\C)CC/C=C(\C)CCC=C(C)C	inactive
OC[C@]1(O)OC[C@@H](O)[C@H](O)[C@@H]1O	inactive
